# Assay results reported in PubChem BioAssay (NCATS).
# Results filed as inconclusive are left out. Where a call stands in place of a potency, no number is given. A number with no mark means an inactive call. Active and inactive are the calls of the source. Calls follow the shape of the dose curve; as a rule, active = well fitted curve in the direction sought with a large enough effect; inconclusive = small, poorly fitted or top-dose-only effect, or another doubt; inactive = no such curve, though single readings can be large; an effect the other way counts as inactive or inconclusive.
# What was measured:
# HEK293 = test: Cytotoxic Profiling of Annotated Libraries Using Quantitative High-Throughput Screening (AID 1296008); conditions: Five cell lines viability, CellTiter-Glo ATP luminescence, 48-72 h; max response: stronger effect = lower value; also: nearly all actives have a fitted effect of over 60% in size; also: potency is read from the fitted curve at half-maximal effect
# Procedure, shortened: (§1)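 Compounds were pin-transferred onto cells and incubated 48 or 72 hr at 37 degree Celsius, 95% humidity. CellTiter-Glo was added, plates sat 10 min at room temperature, then ATP-coupled luminescence was imaged as the viability read-out.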
# HaCat = test: as above; conditions: Five cell lines viability, CellTiter-Glo ATP luminescence, 48-72 h; max response: stronger effect = lower value
# Procedure, shortened: as §1
# KB-3-1 = test: as above; conditions: Five cell lines viability, CellTiter-Glo ATP luminescence, 48-72 h; max response: stronger effect = lower value
# Procedure, shortened: as §1
# NIH3T3 = test: as above; conditions: Five cell lines viability, CellTiter-Glo ATP luminescence, 48-72 h; max response: stronger effect = lower value
# Procedure, shortened: as §1
# C33A = test: Primary qHTS to identify gynecologic anti-cancer compounds using libraries of approved drugs and bioactive compounds (AID 1345084); conditions: Gynecologic cancer cell panel viability, ATPlite luminescence, 48 h; series mostly up to 57.5 µM; also: nearly all actives have a fitted effect of over 55% in size
# Procedure, shortened: (§2)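 Cell viability after 48 h drug treatment, ATPlite luminescence readout; five doses.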
# CAOV3 = test: as above; conditions: Gynecologic cancer cell panel viability, ATPlite luminescence, 48 h; series mostly up to 57.5 µM
# Procedure, shortened: as §2
# CASKI = test: as above; conditions: Gynecologic cancer cell panel viability, ATPlite luminescence, 48 h; series mostly up to 57.5 µM
# Procedure, shortened: as §2
# Es-2 = test: as above; conditions: Gynecologic cancer cell panel viability, ATPlite luminescence, 48 h; series mostly up to 57.5 µM
# Procedure, shortened: as §2
# HeLa = test: as above; conditions: Gynecologic cancer cell panel viability, ATPlite luminescence, 48 h; series mostly up to 57.5 µM
# Procedure, shortened: as §2
# Hek293T = test: as above; conditions: Gynecologic cancer cell panel viability, ATPlite luminescence, 48 h, control line for the selectivity index; series mostly up to 57.5 µM
# Procedure, shortened: as §2
# JEG-3 = test: as above; conditions: Gynecologic cancer cell panel viability, ATPlite luminescence, 48 h; series mostly up to 57.5 µM
# Procedure, shortened: as §2
Compound,max response (HEK293) [%],max response (HaCat) [%],max response (KB-3-1) [%],max response (NIH3T3) [%],Potency (C33A),Potency (CAOV3),Potency (CASKI),Potency (Es-2),Potency (HeLa),Potency (Hek293T),Potency (JEG-3),Potency (HEK293),outcome (KB-3-1),"activity change, negative = cytotoxicity (C33A)","activity change, negative = cytotoxicity (CAOV3)","activity change, negative = cytotoxicity (CASKI)","activity change, negative = cytotoxicity (Es-2)","activity change, negative = cytotoxicity (HeLa)","activity change, negative = cytotoxicity (Hek293T)","activity change, negative = cytotoxicity (JEG-3)"
Cc1nc(C)c(-c2ccc(C3CCC(CC(=O)O)CC3)cc2)nc1C(N)=O (stereo not given),-0.422,-2.77,-11.8,2.81,inactive,inactive,inactive,inactive,inactive,inactive,inactive,–,–,–,–,–,–,–,–,–
CO[C@H]1O[C@@H]2O[C@]3(C)CC[C@H]4[C@H](C)CC[C@@H]([C@H]1C)[C@@]24OO3,–,-0.0315,–,4.96,inactive,inactive,inactive,inactive,inactive,inactive,inactive,10.3 µM (active),inactive,–,–,–,–,–,–,–
COC1C(CO)OC(n2cnc3c(=O)[nH]cnc32)C1O (stereo not given),0.852,-1.42,2.15,-5.01,inactive,inactive,inactive,inactive,inactive,inactive,inactive,–,–,–,–,–,–,–,–,–
C=C(C(=O)O)[C@@H]1CC[C@@]2(C)CC[C@H](O)[C@@]2(C(C)=O)C1,-2.38,-0.694,2.3,-3.95,inactive,inactive,inactive,inactive,inactive,inactive,inactive,–,–,–,–,–,–,–,–,–
C/C=C/C=C/C(O)=C1\C(O)=C(C)C(=O)[C@@]2(C)OC(=O)[C@@](C)(NC(=O)/C=C/C(=O)O)[C@@H]12,-6.48,-17.6,-1.41,-1.65,inactive,inactive,inactive,inactive,inactive,inactive,inactive,–,–,–,–,–,–,–,–,–
COC(=O)[C@H](O)[C@H]1C(C)(C)[C@H](OC(=O)C(C)C)[C@@]2(O)C(=O)[C@]1(C)C1CC[C@]3(C)C(CC(=O)O[C@H]3c3ccoc3)[C@]13O[C@@H]32 (stereo not given in full),-5.39,-4.38,–,-25.1,inactive,inactive,inactive,inactive,inactive,inactive,inactive,–,inactive,–,–,–,–,–,–,–
O=S(=O)(NC1CCC(c2cc(F)ccc2F)(S(=O)(=O)c2ccc(Cl)cc2)CC1)C(F)(F)F (stereo not given),-4.12,-23.1,5.9,-17.1,inactive,inactive,inactive,inactive,inactive,inactive,inactive,–,–,–,–,–,–,–,–,–
C=C1CCC2C(C)(C(=O)O)CCCC2(C)C1CCC(C)CC(=O)O (stereo not given),-0.0508,3.35,-0.708,-9.77,inactive,inactive,inactive,inactive,inactive,inactive,inactive,–,–,–,–,–,–,–,–,–
COc1ccc(-c2nc(-c3ccc(-c4cccc(Cl)c4)o3)[nH]c2-c2ccc(OC)cc2)cc1,–,-26.5,-16.3,-19.3,inactive,inactive,inactive,inactive,inactive,inactive,inactive,20.6 µM (active),–,–,–,–,–,–,–,–
CC1CCC2(OC1)OC1CC3C4CC=C5CC(O)CC(O[C@@H]6OC[C@@H](O)[C@H](O)[C@H]6O)C5(C)C4CCC3(C)C1(O)C2C (stereo not given in full),3.32,3.49,5.9,-1.3,inactive,inactive,inactive,inactive,inactive,inactive,inactive,–,–,–,–,–,–,–,–,–
C[C@H](N)C(=O)N[C@@H](Cc1ccc(O)cc1)C(=O)N1CCC[C@H]1C(=O)NCC(=O)N[C@@H](CCCCN)C(=O)N[C@@H](Cc1ccccc1)C(N)=O,2.75,-13.5,–,3.32,–,–,–,–,–,–,–,–,inactive,10.6% [at 11.6 µM],7.8% [at 11.6 µM],6.63% [at 11.6 µM],2.05% [at 11.6 µM],3.06% [at 11.6 µM],13% [at 11.6 µM],1.3% [at 11.6 µM]
COc1cc2c(cc1O)[C@H](c1ccc(O[C@@H]3O[C@H](CO)[C@@H](O)[C@H](O)[C@H]3O)c(OC)c1)[C@@H](CO)[C@](O)(CO)C2,2.27,-2.06,–,2.92,inactive,inactive,inactive,inactive,inactive,inactive,inactive,–,inactive,–,–,–,–,–,–,–
Cc1cc(C)nc(NS(=O)(=O)c2ccc(NC(=S)NC(=O)COc3ccc(Br)cc3Cl)cc2)n1,2.6,-3.13,8.68,-1.58,inactive,inactive,inactive,inactive,inactive,inactive,inactive,–,–,–,–,–,–,–,–,–
CC(CO)C1CCC2(C)CC3C(CO)CC(O)C3C(C)(O)C/C=C/12 (stereo not given),-10.5,-5.8,–,0.217,inactive,inactive,inactive,inactive,inactive,inactive,inactive,–,inactive,–,–,–,–,–,–,–
O=C(OC[C@H]1O[C@H](O[C@]2(CO)O[C@H](CO)[C@@H](O)[C@@H]2O)[C@H](O)[C@@H](O)[C@@H]1O)c1ccccc1,1.14,0.397,8.19,4.12,inactive,inactive,inactive,inactive,inactive,inactive,inactive,–,–,–,–,–,–,–,–,–
Cc1cn(C2C=CC(CO)O2)c(=O)[nH]c1=O (stereo not given),-22.8,-43.4,6.19,-7.77,inactive,inactive,inactive,inactive,inactive,inactive,inactive,–,–,–,–,–,–,–,–,–
C/C=C/C=C/[C@@H]1O[C@](O)([C@H](CC)C(=O)NC/C=C/C=C(\C)[C@@H](OC)[C@@H](C)C2OC(/C=C/C=C/C=C(\C)C(=O)c3c(O)cc[nH]c3=O)[C@H](O)[C@@H]2O)[C@H](O)[C@H](O)C1(C)C (stereo not given in full),1.43,-11.5,2.01,-4.29,inactive,inactive,inactive,inactive,inactive,inactive,inactive,–,–,–,–,–,–,–,–,–
Clc1cc2c(NC3CCCC3)nnc(-c3ccncc3)c2cc1Cl,-9.96,-55.6,2.36,-2.41,inactive,inactive,inactive,inactive,inactive,inactive,inactive,–,–,–,–,–,–,–,–,–
CC(=O)O[C@H]1[C@H](O[C@H]2[C@@H]3C=CO[C@@H](O[C@@H]4O[C@H](CO)[C@@H](O)[C@H](O)[C@H]4O)[C@@H]3[C@@]3(CO)O[C@@H]23)O[C@@H](C)[C@H](OC(=O)/C=C/c2ccccc2)[C@H]1OC(=O)/C=C/c1ccccc1,-0.402,-13,–,0.432,–,–,–,–,–,–,–,–,inactive,1.54% [at 11.6 µM],23.2% [at 11.6 µM],9.13% [at 11.6 µM],2.44% [at 11.6 µM],-1.93% [at 11.6 µM],-2.9% [at 11.6 µM],-3.47% [at 11.6 µM]
CCc1cc(CN2CC(C(=O)O)C2)sc1-c1noc(-c2ccc(Oc3ccccc3)cc2)n1,-73,-26.8,-20.8,-43,inactive,inactive,inactive,inactive,inactive,inactive,inactive,–,–,–,–,–,–,–,–,–
CCCOc1ccc(-c2nc(OC)c3ccccc3n2)cc1,4.19,-0.801,–,1.75,inactive,inactive,inactive,inactive,inactive,inactive,inactive,–,inactive,–,–,–,–,–,–,–
CC[C@H]1OC(=O)[C@H](C)[C@@H](O[C@H]2C[C@@](C)(OC)[C@@H](O)[C@H](C)O2)[C@H](C)[C@@H](O[C@@H]2O[C@H](C)C[C@H](N(C)C)[C@H]2O)[C@](C)(O)C[C@@H](C)C(=O)[C@H](C)[C@H]2OC(=O)O[C@@]21C,-4.98,-4.77,7.84,3.61,inactive,inactive,inactive,inactive,inactive,inactive,inactive,–,–,–,–,–,–,–,–,–
CC1(C)C2CC=C(COC3OC(COC4OCC(O)(CO)C4O)C(O)C(O)C3O)C1C2 (stereo not given),-3.04,3.64,4.52,3.88,inactive,inactive,inactive,inactive,inactive,inactive,inactive,–,–,–,–,–,–,–,–,–
CN[C@@H]1[C@H](O[C@H]2[C@H](O[C@@H]3[C@@H](O)[C@H](O)[C@@H](N=C(N)N)[C@H](O)[C@H]3N=C(N)N)O[C@@H](C)[C@]2(O)C=O)O[C@@H](CO)[C@H](O)[C@H]1O,4.73,-17.2,–,-1.39,inactive,inactive,inactive,inactive,inactive,inactive,inactive,–,inactive,–,–,–,–,–,–,–
C[C@@H]1O[C@@H](OC[C@H]2O[C@@H](OC(CCCCc3ccc(O)cc3)CCc3ccc(O)cc3)[C@H](O)[C@@H](O)[C@@H]2O)[C@H](O)[C@H](O)[C@H]1O (stereo not given in full),1.77,-5.01,–,-4.82,inactive,inactive,inactive,inactive,inactive,inactive,inactive,–,inactive,–,–,–,–,–,–,–
